Screens (PubChem BioAssay)
A selection: hits, their analogues and other compounds. The true share with any hit is near 14%.
Giardia FBPA inh: qHTS Assay for Inhibitors of Fructose-1,6-bisphosphate Aldolase from Giardia Lamblia | purified Giardia FBPA | Potency, µM (highest dose often 59.6 µM), for inactives: top-dose activity, negative = inhibition, actives largely listed as inhibitors | 290,000 tested, 0.71% active | AID 2451, 2010; further: potency means the concentration at half of the fitted maximal effect; nearly all actives have a fitted effect of over 55% in size
Target sequence (A8B2U2 whole entry, looked up): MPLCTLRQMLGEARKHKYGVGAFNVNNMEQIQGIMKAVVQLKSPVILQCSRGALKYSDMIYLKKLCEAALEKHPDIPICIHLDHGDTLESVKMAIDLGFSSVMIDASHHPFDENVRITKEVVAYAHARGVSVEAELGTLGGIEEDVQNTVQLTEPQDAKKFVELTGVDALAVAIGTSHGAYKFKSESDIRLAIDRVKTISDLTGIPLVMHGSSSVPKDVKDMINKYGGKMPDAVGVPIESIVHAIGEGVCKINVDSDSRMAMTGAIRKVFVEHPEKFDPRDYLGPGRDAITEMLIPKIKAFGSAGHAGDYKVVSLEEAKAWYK
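Giardia FBPA (40 nM reagent) was preincubated 10 min at RT with compound (up to 57.5 uM final), then substrate plus GAPDH/TPI/NAD/arsenate coupling system with diaphorase/resazurin was added; resorufin fluorescence (525/598 nm) was read after 20 min.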
HCMV inh: qHTS Assay for inhibitors of the human cytomegalovirus (HCMV). AID 1259415, 2018. HFF cells, HCMV-luciferase reporter, 72 h; hits give low values. 410,000 tested, 4.5% active. activity change, negative = inhibition, % at 57.5 µM; in the data active means activity change below about -60%; inconclusive means no clear call, values can overlap the other calls; inactive means above about -39%
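Screen run at 2 compound doses on HFFs infected with reporter HCMV, MOI 1 PFU/cell. Luciferase activity from cell lysates at 72 h post infection gave inhibition relative to buffer-only and Salinomycin wells.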
Pf growth 48h: Primary qHTS for delayed death inhibitors of the malarial parasite plastid, 48 hour incubation. P. falciparum luciferase growth in erythrocytes, 48 h. Potency, µM (top dose mostly 28.7 µM), inactives show top-dose activity change, negative = inhibition, most hits filed as inhibitors. 310,000 tested, 5.9% active. AID 504832, 2011; further: potency means the concentration at half of the fitted maximal effect
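Erythrocytes infected with P. falciparum carrying an integrated firefly luciferase reporter (2% hematocrit, 0.1% parasitemia final) were exposed to compounds in RPMI 1640 with 0.5% Albumax at 37 C, 5% CO2. Growth inhibition was scored as reduced luminescence.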
Pf growth 96h: Primary qHTS for delayed death inhibitors of the malarial parasite plastid, 96 hour incubation. 320,000 tested, 6.9% active. AID 504834, 2011. Potency, µM (highest dose often 28.7 µM), without a hit: top-dose activity change, negative = inhibition, usual class: inhibitors. P. falciparum luciferase reporter growth, 96 h; further: potency means the concentration at half of the fitted maximal effect
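Readout is luminescence from an integrated firefly luciferase in P. falciparum. Red cells, 2% hematocrit and 0.05% parasitemia final, were cultured with compound through two parasite generations (96 hours) at 37 C, 5% CO2.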
Sm TGR inh: qHTS Assay for the Inhibitors of Schistosoma Mansoni Peroxiredoxins; Schistosoma mansoni thioredoxin glutathione reductase (TGR), Q962Y6; purified TGR, DTNB reduction, TNB absorbance 405 nm; Potency, µM (highest dose often 114 µM), without a hit: top-dose activity change, negative = inhibition, actives largely listed as inhibitors; 360,000 tested, 3% active; AID 485364, 2010; further: potency means the concentration at half of the fitted maximal effect; nearly all actives have a fitted effect of over 60% in size
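Kinetic colorimetric format: TGR-catalysed, NADPH-driven DTNB reduction monitored via TNB absorbance. Enzyme dispensed at 20 nM; compound exposure 15 min at room temperature before reaction start.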
* hit, by the source's call; ? = inconclusive; . = not tested or not shown; ! = not confirmed by another sample; [ ] = remark or other dose. Unless noted, the call rests on the fitted dose curve; in most records, active means well fitted curve in the direction sought with a large enough effect; inconclusive means small, poorly fitted or top-dose-only effect, or another doubt; inactive means no such curve, though single readings can be large; an effect the other way counts as inactive or inconclusive. On the % scale 0 is the no-effect control and ±100 the full control effect.

SMILES | Giardia FBPA inh | HCMV inh | Pf growth 48h | Pf growth 96h | Sm TGR inh
NC(=O)C1CCN(C(=O)CCNS(=O)(=O)c2cc(Br)cnc2N)CC1 | 17.3% | 19.0 | 25.0% | 15.2% | 4.0%
Cc1nnc2ccc(-c3ccc(NC(=O)Cc4cccs4)cc3)nn12 | -1.7% | 25.9 | 37.5% | 9.28µM* | -23.9%
CCN1C/C(=C\c2cccc([N+](=O)[O-])c2)C(=O)/C(=C/c2cccc([N+](=O)[O-])c2)C1 | -4.2% | -100.4* | 2.94µM* | 42.2% | -21.7%
O=[N+]([O-])c1ccccc1Nc1cccnc1 | . | -7.3 | 3.8% | 22.6% | 1.1%
CC(=O)C(C(=O)Nc1c(C)cccc1C)N(C(=O)Cc1ccc([N+](=O)[O-])cc1)c1ccccc1 (centres undefined) | . | 2.9 | . | . | .
COc1ccc(-n2nnnc2S(=O)(=O)CC(=O)N2CCCCC2)cc1 | 4.7% | . | . | -14.0% | 10µM*
O=C(COC(=O)CCC(=O)c1ccc(Cl)cc1)NCc1ccco1 | -5.5% | 12.0 | 37.6% | 3.7% | 17.8µM*
COc1cc2ccccc2cc1C(=O)OCC(=O)c1c(N)n(C)c(=O)n(C)c1=O | . | -31.8 | ? | ? | 0.9%
COCCCNC(=O)c1ccc2c(c1)ncn2-c1ccc(C)cc1C | 0.2% | . | 11.7µM* | 0.4% | 11.2%
Cc1noc(NS(=O)(=O)c2ccc(NC(=O)COc3ccccc3Br)cc2)c1C | . | 7.5 | . | . | -3.2%
O=c1c2ccccc2ccc2ccccc12 | . | -104.0* | 15.6% | 22.3% | 2.3%
COc1cc2c(cc1OC)n(CC(=O)NC1CCCCCC1)n1c(C)cc(=O)nc21 | . | ? | 18.7% | 5.86µM* | -11.0%
Cc1noc(C)c1CSc1nnc(-c2cccnc2)n1C1CCCCC1C (centres undefined) | 0.2% | 45.8 | 7.2% | -18.5% | 8.6%
Cc1csc(N2C(=O)C3C4CCC(O4)C3C2=O)n1 (centres undefined) | . | 91.1 | . | . | .
Cc1cccc(NS(=O)(=O)c2nnc(NC(=O)C3CCCCC3)s2)c1 | ? | -38.9 | 2.2% | -6.5% | -5.7%
Cc1nnc(SCC(=O)Nc2ccc(N(C)C)cc2)[nH]c1=O | . | -9.3 | . | . | -2.7%
O=C(CSCc1c(F)cccc1Cl)NNC(=S)NC1CCCCC1 | . | -16.2 | -14.2% | ? | 3.9%
Cn1c(=O)[nH]c(=O)c2c1nc(N1CCCCCC1)n2CCCSc1nc2ccccc2o1 | -2.6% | -25.7 | 11.7µM* | 19.1% | -8.8%
CCOc1ccc(CNC(=O)c2ccc(Sc3ccc(C)cc3)c(NC(C)=O)c2)cc1OC | 9.0% | -24.7 | 13.7% | 11.7µM* | 6.5%
Cc1ccc(S(=O)(=O)/C=C2\OCc3ccccc32)cc1 | . | -16.1 | . | . | .
CCc1ccccc1NC(=O)CSC1=C(C#N)C(c2ccc(O)c(OC)c2)C2=C(CCCC2=O)N1 (centres undefined) | -23.8% | -11.7 | ? | 46.0% | 39.8µM*
Cc1n[nH]c(C)c1C(=O)CC1(O)C(=O)N(CCc2ccccc2)c2ccc(Br)cc21 (centres undefined) | -0.4% | -0.8 | -6.1% | ? | 0.0%
CCn1cc(C(=O)NN)c(=O)c2cc(F)c(N3CCCCC3)cc21 | 16.5% | 89.2 | ? | -6.4% | 14.1%
COc1ccc(N2C(=O)CC(N3CCCC4CCCCC43)C2=O)cc1 (centres undefined) | 2.9% | 9.4 | 1.6% | 179.6% | 11.2µM*
CCc1ccc2[nH]c(=O)c(C(c3nnnn3Cc3ccccc3)N3CCOCC3)cc2c1 (centres undefined) | -7.4% | 23.2 | -2.0% | -44.9% | -0.3%
SMILES | Giardia FBPA inh | HCMV inh | Pf growth 48h | Pf growth 96h | Sm TGR inh
c1ccc(-n2cnc3cc(NCc4ccco4)ccc32)cc1 | -9.1% | -86.3* | 20.4% | 11.4% | -8.7%
O=C(NCCCN1CCCC1=O)c1c(O)nc2sccn2c1=O | . | -1.5 | ? | 0.7% | 4.5%
Clc1ccc(C(c2ccccc2)c2c[nH]c3ccccc23)s1 (centres undefined) | . | -66.6* | . | . | -1.1%
CC(=O)Nc1ccc(-c2ccnc3c2CC(C)(C(=O)NCC2CC2)O3)cc1 (centres undefined) | . | 24.6 | . | . | .
CCOc1ccc(CCNC(=O)C2CCCN(c3nn4c(=O)cc(C)nc4s3)C2)cc1OCC (centres undefined) | 0.0% | -13.7 | ? | 0.147µM* | 11.9%
COc1cccc(CNC(=O)C2CCCN(S(=O)(=O)N(C)c3ccc(F)cc3)C2)c1OC (centres undefined) | . | -71.5* | . | . | 5.6%
CC(C)CN1CCN(Cc2cccn2-c2ccccn2)CC1CCO (centres undefined) | 0.5% | -30.5 | 55.3% | 8.28µM* | -13.8%
CN(C)c1nc(-c2ccccc2)nc(-c2ccc(Cl)cc2)c1C#N | -6.4% | -25.3 | 16.6% | . | -6.7%
CCCNC(=O)C1(CC2CC(c3ccccc3)=NO2)CCN(C(=O)C2(C)CC2)CC1 (centres undefined) | . | -0.5 | . | . | .
CCOC(=O)c1cccc(NC(=O)C2CCCN(S(=O)(=O)c3c(C)nn(C)c3C)C2)c1 (centres undefined) | -0.4% | ? | . | 9.28µM* | 0.0%
CCOC(=O)C(C)Oc1ccc(C2NC(=O)NC(C)=C2C(=O)Nc2ccccc2C)cc1 (centres undefined) | 0.9% | -37.6 | 10.4µM* | ? | 0.2%
C=CCc1ccccc1OCC(O)CN1CCN(c2ccccc2OC)CC1 (centres undefined) | -0.4% | -64.1*! | ? | ? | 0.0%
COc1ccccc1C1C2=C(CC(C)(C)CC2=O)N(CC(=O)O)C2=C1C(=O)CC(C)(C)C2 | -15.9% | 1.9 | -11.7% | 6.9% | ?
CN1OC[C@@H]2CN(CC3CCCCC3)[C@H](c3ccc(-c4ccc(C#N)cc4)cc3)C[C@@H]21 | . | -19.3 | . | . | .
O=C(NCc1ccccc1Cl)c1ccc(S(=O)(=O)Nc2cccc(C(F)(F)F)c2)cc1 | 0.2% | -65.7* | 12.1% | 47.5% | 4.0%
CCOc1ccccc1OCCCC(=O)Nc1sccc1C(N)=O | -9.1% | -61.1* | 11.7µM* | ? | -2.2%
Oc1cc(Br)ccc1C=Nc1ccc(N2CCCCC2)cc1 | -26.6% | 11.8 | 8.28µM* | 8.28µM* | ?
COC(=O)[C@@]1(Cc2ccccc2)[C@H]2c3cc(C(=O)N4CCCC4)n(C)c3C[C@H]2CN1C(=O)c1ccccc1 | -2.0% | . | . | . | .
O=C(NNc1ccccc1)OCc1ccccc1 | . | 31.8 | . | . | .
Cc1ccc(Cn2cc(CCC(=O)NC3CCCCC3)c3ccccc32)cc1 | . | ? | . | . | 3.5%
